We go through two molecules from PubChem BioAssay (EPA / NIEHS).

Structures are written as SMILES. Inconclusive results are not listed. Where a structure was tested more than once in an assay, its records may differ in their call. The source made the active and inactive calls. Rule for the calls: active = hit-call score of the fitted dose curve at least 0.9, where 1 is the maximum; inconclusive = response in the unintended direction; inactive = score below 0.9.

Test [1] is described as follows: ATG_M_06_XSP1: Attagene TRANS-FACTORIAL Multi-Species (XSP1) HepG2 Assay for M06 Transcription Factor (Internal Marker) (AID 2283790). The procedure, abridged:
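Transfected HepG2 multi-reporter system treated 24 h in the presence of 3 nM 6-alpha-fluorotestosterone. The M06 internal marker transcript was quantified by RT-PCR with capillary electrophoresis as a background control, and gain of signal was scored versus DMSO.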

Test [2] can be described thus: ATG_M_61_XSP1: Attagene TRANS-FACTORIAL Multi-Species (XSP1) HepG2 Assay for M61 Transcription Factor (Internal Marker) (AID 2283797). Summed up: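 HepG2 cells transiently transfected with multiplexed GAL4-driven reporter units, dosed 24 h with 3 nM 6-alpha-fluorotestosterone present. Reporter mRNA quantified by RT-PCR, 6-FAM labelling, HpaI digestion and capillary electrophoresis; internal-marker background control, gain of signal versus DMSO.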

Test [3] is described as follows: ATG_M_19_XSP1: Attagene TRANS-FACTORIAL Multi-Species (XSP1) HepG2 Assay for M19 Transcription Factor (Internal Marker) (AID 2283798). The procedure, abridged:
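HepG2 cells transiently transfected with multiplexed GAL4-UAS reporter units, dosed 24 h with 3 nM 6-alpha-fluorotestosterone present for partial AR stimulation. Reporter mRNA measured by RT-PCR with capillary electrophoresis; gain-of-signal fitted relative to DMSO.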

The nature of test [4]: ATG_M_32_XSP1: Attagene TRANS-FACTORIAL Multi-Species (XSP1) HepG2 Assay for M32 Transcription Factor (Internal Marker) (AID 2283799). The procedure, abridged:
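HepG2 cells transiently transfected with multi-species TRANS reporter units, dosed 24 h with 3 nM 6-alpha-fluorotestosterone present. Internal-marker reporter mRNA quantified by RT-PCR and capillary electrophoresis; positive-direction fit versus DMSO.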

Test [5] concerns the target Peroxisome proliferator-activated receptor gamma (Homo sapiens) (UniProt P37231). In words: ATG_hPPARg_XSP1: Attagene TRANS-FACTORIAL Multi-Species (XSP1) HepG2 Assay for human Peroxisome Proliferator-activated Receptor gamma (PPARg) (AID 2283800). The procedure, abridged:
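HepG2 cells transiently transfected with GAL4-UAS reporter units carrying chimeric NR-Gal4 proteins; 3 nM 6-alpha-fluorotestosterone present. After 24 h dosing, reporter mRNA quantified by RT-PCR and capillary electrophoresis; gain of signal relative to DMSO.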

Test [6] relates to zebrafish Peroxisome Proliferator-activated Receptor gamma (PPARg), gene 557037. In words: ATG_zfPPARg_XSP1: Attagene TRANS-FACTORIAL Multi-Species (XSP1) HepG2 Assay for zebrafish Peroxisome Proliferator-activated Receptor gamma (PPARg) (AID 2283801). Summed up:
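HepG2 cells transiently transfected with GAL4-UAS reporter units including a zebrafish PPARg–GAL4 chimera, dosed 24 h with 3 nM 6-alpha-fluorotestosterone present. Reporter mRNA quantified by RT-PCR, FAM labelling, HpaI digestion and capillary electrophoresis; induction versus DMSO.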

Test [7] addresses mouse Peroxisome Proliferator-activated Receptor gamma (PPARg), Pparg (gene 19016) (UniProt P37238). The test is described as follows: ATG_mPPARg_XSP1: Attagene TRANS-FACTORIAL Multi-Species (XSP1) HepG2 Assay for mouse Peroxisome Proliferator-activated Receptor gamma (PPARg) (AID 2283802). The procedure, abridged: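 HepG2 cells transiently transfected with GAL4-UAS reporter units driven by mouse PPARg–GAL4 chimera; 3 nM 6-alpha-fluorotestosterone present. After 24 h dosing, reporter mRNA quantified by RT-PCR, fluorescent labelling and capillary electrophoresis; gain of signal versus DMSO.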

Test [8] has as its target Nuclear receptor subfamily 1 group I member 2 (Mus musculus) (UniProt O54915). In words: ATG_mPXR_XSP1: Attagene TRANS-FACTORIAL Multi-Species (XSP1) HepG2 Assay for mouse Pregnane X Receptor (PXR) (AID 2283803). Summed up:
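Transiently transfected HepG2 cells expressing a receptor-Gal4 chimera drive a GAL4-UAS reporter; 3 nM 6-alpha-fluorotestosterone included. Reporter mRNA read 24 h post-dose by RT-PCR and capillary electrophoresis; gain of signal relative to DMSO.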

In test [9] the test system is turtle Thyroid Hormone Receptor, alpha (TRa), gene 101949057. The test is described as follows: ATG_trTRa_XSP1: Attagene TRANS-FACTORIAL Multi-Species (XSP1) HepG2 Assay for turtle Thyroid Hormone Receptor, alpha (TRa) (AID 2283806). Summed up:
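HepG2 cells transiently transfected with GAL4-UAS reporter units and chimeric receptor-Gal4 constructs, with 3 nM 6-alpha-fluorotestosterone present. Reporter mRNA was quantified 24 h after dosing by RT-PCR, 6-FAM labelling and capillary electrophoresis; gain of signal versus DMSO.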

Test [10] has as its target zebrafish Thyroid Hormone Receptor alpha (TRa), thraa (gene 30670) (UniProt Q98867). In words: ATG_zfTRa_XSP1: Attagene TRANS-FACTORIAL Multi-Species (XSP1) HepG2 Assay for zebrafish Thyroid Hormone Receptor alpha (TRa) (AID 2283807). The procedure, abridged: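 HepG2 cells transiently transfected with GAL4-UAS reporter units including a zebrafish TRa–Gal4 chimera, dosed 24 h with 3 nM 6-alpha-fluorotestosterone present. Reporter mRNA quantified by RT-PCR and capillary electrophoresis; gain versus DMSO.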

The target in test [11] is human Thyroid hormone Receptor beta (TRb), THRB (gene 7068) (UniProt P10828). In words: ATG_hTRb_XSP1: Attagene TRANS-FACTORIAL Multi-Species (XSP1) HepG2 Assay for human Thyroid hormone Receptor beta (TRb) (AID 2283808). Summed up:
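HepG2 cells transiently transfected with reporter units driving GAL4-UAS reporters for chimeric NR-Gal4 proteins; 24 h chemical exposure with 3 nM 6-alpha-fluorotestosterone present. Reporter mRNA quantified by RT-PCR and capillary electrophoresis, gain of signal versus DMSO.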

In test [12] the target is zebrafish Thyroid Hormone Receptor beta (TRb), thrb (gene 30607) (UniProt Q9PVE4). In words: ATG_zfTRb_XSP1: Attagene TRANS-FACTORIAL Multi-Species (XSP1) HepG2 Assay for zebrafish Thyroid Hormone Receptor beta (TRb) (AID 2283809). Summed up:
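HepG2 cells transiently transfected with multiplexed GAL4-UAS reporter units expressing chimeric zebrafish TRb–Gal4. Dosed 24 h with 3 nM 6-alpha-fluorotestosterone present; reporter mRNA measured by RT-PCR, HpaI digestion and capillary electrophoresis; gain of signal versus DMSO.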

The nature of test [13]: ATG_XTT_Cytotoxicity_XSP1: Cytotoxicity Assessment in the Attagene TRANS-FACTORIAL Multi-Species (XSP1) HepG2 Assay (AID 2283810). The procedure, abridged:
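XTT viability readout taken at 24 hours post-dosing in HepG2 liver cells co-treated with 3 nM 6-alpha-fluorotestosterone. Signal loss relative to DMSO controls reflects cytotoxicity.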

Test [14] concerns turtle Androgen Receptor (AR), gene 101947425. The test is described as follows: ATG_trAR_XSP2: Attagene TRANS-FACTORIAL Multi-Species (XSP2) HepG2 Assay for turtle Androgen Receptor (AR) (AID 2283815).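 For AC50: potency for gain of reporter signal meaning activation above DMSO baseline.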 Summed up: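 HepG2 cells transiently transfected with GAL4-UAS reporter units for chimeric NR-Gal4 receptors; 24 h dosing in presence of 3 nM 6-alpha-fluorotestosterone and 1.5 nM norgestrel. Reporter mRNA by RT-PCR and capillary electrophoresis, gain of signal versus DMSO.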

Sequence of Nuclear receptor subfamily 1 group I member 2 (Mus musculus) (O54915 whole entry, looked up, the tested form may be a part): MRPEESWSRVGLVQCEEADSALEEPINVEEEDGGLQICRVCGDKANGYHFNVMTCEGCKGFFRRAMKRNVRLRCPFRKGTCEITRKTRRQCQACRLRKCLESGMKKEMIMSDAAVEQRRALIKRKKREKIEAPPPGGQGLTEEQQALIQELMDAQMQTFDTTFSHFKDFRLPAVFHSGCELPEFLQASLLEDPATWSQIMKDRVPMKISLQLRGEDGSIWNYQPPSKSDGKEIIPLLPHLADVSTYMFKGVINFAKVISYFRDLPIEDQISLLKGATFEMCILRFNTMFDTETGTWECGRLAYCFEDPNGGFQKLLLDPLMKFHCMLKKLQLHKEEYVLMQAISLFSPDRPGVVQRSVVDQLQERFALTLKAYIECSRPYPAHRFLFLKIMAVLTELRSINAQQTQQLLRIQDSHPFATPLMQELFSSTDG
Sequence of zebrafish Thyroid Hormone Receptor alpha (TRa), thraa (gene 30670) (Q98867 whole entry, looked up, the tested form may be a part): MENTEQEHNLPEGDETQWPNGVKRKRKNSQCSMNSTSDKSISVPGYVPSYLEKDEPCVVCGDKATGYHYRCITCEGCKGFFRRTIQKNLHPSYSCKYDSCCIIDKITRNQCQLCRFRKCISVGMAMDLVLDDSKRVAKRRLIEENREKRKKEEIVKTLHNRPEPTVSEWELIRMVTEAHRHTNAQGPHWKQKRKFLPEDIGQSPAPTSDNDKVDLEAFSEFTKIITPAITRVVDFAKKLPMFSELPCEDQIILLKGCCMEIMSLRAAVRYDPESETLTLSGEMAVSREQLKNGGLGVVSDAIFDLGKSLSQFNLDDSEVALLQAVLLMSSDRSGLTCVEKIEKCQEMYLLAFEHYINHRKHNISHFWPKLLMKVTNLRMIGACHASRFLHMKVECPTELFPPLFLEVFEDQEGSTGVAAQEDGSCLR
Sequence of Peroxisome proliferator-activated receptor gamma (Homo sapiens) (P37231 whole entry, looked up, the tested form may be a part): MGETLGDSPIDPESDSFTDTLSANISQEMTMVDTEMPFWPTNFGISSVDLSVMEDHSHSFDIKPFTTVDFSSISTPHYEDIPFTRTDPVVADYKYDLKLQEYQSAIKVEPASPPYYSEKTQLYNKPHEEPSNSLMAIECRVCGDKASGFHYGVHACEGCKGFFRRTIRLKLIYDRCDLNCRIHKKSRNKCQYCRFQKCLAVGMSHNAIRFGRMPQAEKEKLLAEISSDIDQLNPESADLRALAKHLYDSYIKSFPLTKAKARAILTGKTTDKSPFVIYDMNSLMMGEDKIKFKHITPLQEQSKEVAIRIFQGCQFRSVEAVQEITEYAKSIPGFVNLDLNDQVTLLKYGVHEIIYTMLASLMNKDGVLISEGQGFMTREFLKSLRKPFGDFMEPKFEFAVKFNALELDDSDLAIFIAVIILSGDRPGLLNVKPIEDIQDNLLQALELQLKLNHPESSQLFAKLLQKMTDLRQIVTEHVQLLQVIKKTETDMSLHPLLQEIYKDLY
Sequence of mouse Peroxisome Proliferator-activated Receptor gamma (PPARg), Pparg (gene 19016) (P37238 whole entry, looked up, the tested form may be a part): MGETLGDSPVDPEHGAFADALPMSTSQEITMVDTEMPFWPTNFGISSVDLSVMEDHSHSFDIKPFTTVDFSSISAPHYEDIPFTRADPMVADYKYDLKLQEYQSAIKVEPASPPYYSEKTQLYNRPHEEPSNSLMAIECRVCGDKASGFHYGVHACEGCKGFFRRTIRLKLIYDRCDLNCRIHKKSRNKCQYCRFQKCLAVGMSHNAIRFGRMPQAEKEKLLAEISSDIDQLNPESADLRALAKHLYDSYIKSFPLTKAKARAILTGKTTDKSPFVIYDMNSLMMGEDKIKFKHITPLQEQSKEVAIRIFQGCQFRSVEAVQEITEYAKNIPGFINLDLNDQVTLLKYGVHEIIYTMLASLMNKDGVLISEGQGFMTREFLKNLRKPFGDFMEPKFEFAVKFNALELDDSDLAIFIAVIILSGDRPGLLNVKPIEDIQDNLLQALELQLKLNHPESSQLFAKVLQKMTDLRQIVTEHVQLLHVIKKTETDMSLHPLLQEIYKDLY
Sequence of zebrafish Thyroid Hormone Receptor beta (TRb), thrb (gene 30607) (Q9PVE4 whole entry, looked up, the tested form may be a part): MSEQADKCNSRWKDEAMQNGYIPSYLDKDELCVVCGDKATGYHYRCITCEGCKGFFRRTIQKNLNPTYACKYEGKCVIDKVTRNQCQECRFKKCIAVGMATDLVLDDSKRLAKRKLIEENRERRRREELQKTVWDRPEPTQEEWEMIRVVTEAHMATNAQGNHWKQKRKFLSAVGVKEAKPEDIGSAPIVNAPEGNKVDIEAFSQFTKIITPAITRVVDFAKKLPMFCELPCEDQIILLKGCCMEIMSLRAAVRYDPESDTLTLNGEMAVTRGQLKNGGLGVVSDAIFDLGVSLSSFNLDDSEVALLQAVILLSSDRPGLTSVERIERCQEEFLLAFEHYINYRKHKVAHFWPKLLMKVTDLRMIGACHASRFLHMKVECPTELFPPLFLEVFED
Sequence of human Thyroid hormone Receptor beta (TRb), THRB (gene 7068) (P10828 whole entry, looked up, the tested form may be a part): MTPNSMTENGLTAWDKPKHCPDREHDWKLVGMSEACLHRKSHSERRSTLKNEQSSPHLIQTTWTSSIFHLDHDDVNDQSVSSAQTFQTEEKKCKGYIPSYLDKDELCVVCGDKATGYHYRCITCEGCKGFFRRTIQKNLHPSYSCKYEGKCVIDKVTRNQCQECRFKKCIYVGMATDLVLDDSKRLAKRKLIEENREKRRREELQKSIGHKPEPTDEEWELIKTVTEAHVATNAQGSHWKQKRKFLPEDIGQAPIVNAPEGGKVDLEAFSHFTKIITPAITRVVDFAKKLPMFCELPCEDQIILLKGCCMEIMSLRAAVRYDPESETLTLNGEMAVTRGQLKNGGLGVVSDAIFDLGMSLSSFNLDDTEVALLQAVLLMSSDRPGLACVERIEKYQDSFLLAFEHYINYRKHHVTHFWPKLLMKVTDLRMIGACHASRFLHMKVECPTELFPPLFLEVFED

As to `O=P(Oc1ccccc1)(Oc1ccccc1)Oc1ccccc1`, the molecule was classed as inactive in [1], in test [2], in [3], in test [4], in test [9] and in test [11]. Moreover, the outcome in test [12] and in [13] was inactive. The AC50 in [5] is 6.88 µM (active); in [6] it was 8.08 µM (active); in [7], 6.18 µM (active); in test [8] it was 0.367 µM (active); in test [10], 25.4 µM (active).
With `O=S(=O)(c1ccc(O)cc1)c1ccc(O)cc1`, in test [14], the AC50 was 27 µM (active) and the outcome was inactive.

The term AC50 denotes the concentration giving half of the maximal activity seen.
